Test results reported in PubChem BioAssay (NCI).
About 79,000 compounds went through this panel and 15% of them were active in at least one assay; those are over-represented in the sample as a whole. No stated cut-off is given here; in the data, active means growth inhibition above about 70%; inactive means the rest.

Key:
[1] = NCI Yeast Anticancer Drug Screen. Data for the rad50 strain (AID 155);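 further: 0% = growth of vehicle-only cultures of the same strain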; conditions: S. cerevisiae rad50 strain growth inhibition; at 50.0 µM; hits give high values
Summary of the method: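 DNA repair mutant yeast, compound exposure, growth read-out; inhibition is taken relative to vehicle.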

[2] = NCI Yeast Anticancer Drug Screen. Data for the mec2-1 strain (AID 157); conditions: S. cerevisiae mec2-1 strain, at 50.0 µM, hits give high values
Summary of the method: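 Compounds were applied to mec2-1 yeast cells. Their growth was then compared with that of vehicle-treated cultures to give growth inhibition.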

[3] = NCI Yeast Anticancer Drug Screen. Data for the sgs1 mgt1 strain (AID 161);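 further: 0% = growth of cultures given vehicle only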; conditions: S. cerevisiae sgs1 mgt1 strain, at 50.0 µM, hits give high values
Summary of the method: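 Percent growth inhibition was derived by comparing compound-exposed mutant yeast with vehicle-exposed cultures. The strain carries alterations in DNA damage repair.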

[4] = NCI Yeast Anticancer Drug Screen. Data for the cln2 rad14 strain (AID 165);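 further: 0% = growth equal to vehicle treated cultures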; conditions: S. cerevisiae cln2 rad14 strain, at 50.0 µM, hits give high values
Summary of the method: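 Strain: cln2 rad14 yeast, altered in cell cycle control and DNA damage repair. Read-out: growth inhibition vs vehicle.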

[5] = NCI Yeast Anticancer Drug Screen. Data for the bub3 strain (AID 167); conditions: S. cerevisiae bub3 mutant strain, at 50.0 µM, hits give high values
Summary of the method: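 In this screen, a yeast mutant lacking normal mitotic checkpoint function is challenged with compound. Relative growth versus vehicle gives the inhibition value.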

[6] = NCI Yeast Anticancer Drug Screen. Data for the mlh1 rad18 strain (AID 175); conditions: S. cerevisiae mlh1 rad18 strain growth inhibition; at 50.0 µM; hits give high values
Summary of the method: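 A repair-deficient yeast strain is exposed to test compound, and growth is scored relative to vehicle-treated controls.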

Measured: growth inhibition

CCOP(=O)(N=S=O)OCC
inactive: [1] 5.75% | [2] -13.5% | [3] -4.05% | [4] -28.2% | [5] 7.95% | [6] -2.2%

Nc1ccc([As](O)O)c(C(=O)O)c1
inactive: [1] -15.1% | [2] -24.1% | [3] -27.9% | [4] -2.35% | [5] -26.3% | [6] -35.6%

CC1=C/C(=N\[Se]c2ccccc2)C(=O)C(C)=C1
inactive: [1] 43.7% | [2] 27.4% | [3] 24% | [4] -9.05% | [5] 47.4% | [6] 36.3%
